We go through 18 compounds from PubChem BioAssay (Tox21).

Test [1] is described as follows: A CellTox Green Cytotoxicity Assay to monitor cytotoxicity in HEK293 cells - 40 hour (AID 1224871). Further: nearly all actives have a fitted effect of over 45% in size. Summed up:
(§1)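 Real-time, in one plate: 600 HEK293 cells/well with dead-cell DNA dye, pinned compound after 5 h, 37 C incubation over 40 h; viable cells give no appreciable fluorescence.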

The nature of test [2]: qHTS RealTime-Glo MT Cell Viability Assay in HEK293 cells - 16 hour (AID 1224872). Further: nearly all actives have a fitted effect of over 50% in size. Further: potency means the concentration at half of the fitted maximal effect. On activity change, negative = cytotoxicity: top concentration of the series differs between compounds. Summed up: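 Viability tracked continuously by luminescence as live cells reduce a prosubstrate for NanoLuc; HEK293 cells preincubated 5 h, compound-treated at 37 C, and read at 0, 8, 16, 24, 32 and 40 h.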
The nature of test [3]: qHTS RealTime-Glo MT Cell Viability Assay in HepG2 cells - 8 hour (AID 1224873). Further: nearly all actives have a fitted effect of over 55% in size. The method, boiled down:
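HepG2 cells (600/well) mixed with RealTime-Glo MT reagent, settled 5 h at 37 C/5% CO2 before compound addition. Nonlytic NanoLuc luminescence from viable-cell prosubstrate reduction read repeatedly during 40 h treatment at 37 C.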

The nature of test [4]: qHTS RealTime-Glo MT Cell Viability Assay in HEK293 cells - 40 hour (AID 1224874). Further: nearly all actives have a fitted effect of over 50% in size. Further: potency means the concentration at half of the fitted maximal effect. The following applies: RealTime-Glo luminescence; max response: hits give low values. The method, boiled down:
(§2)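 Kinetic, non-lysing viability readout. Seed HEK293 (600/well) with reagent, incubate 5 h at 37 C/5% CO2, pin 23 nL compound in DMSO, incubate at 37 C, read luminescence at 0, 8, 16, 24, 32, 40 h.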

The nature of test [5]: A CellTox Green Cytotoxicity Assay to monitor cytotoxicity in HEK293 cells - 24 hour (AID 1224875). Further: series mostly up to about 77 µM; nearly all actives have a fitted effect of over 45% in size. The method, boiled down:
as §1

Test [6] in a line: A CellTox Green Cytotoxicity Assay to monitor cytotoxicity in HepG2 cells - 16 hour (AID 1224876). Further: nearly all actives have a fitted effect of over 45% in size. The method, boiled down:
(§3)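 Cytotoxicity was tracked as dead-cell DNA fluorescence in HepG2 cells treated with test compounds at 37 C; each time-point value comes from one kinetic series spanning 0, 8, 16, 24, 32 and 40 h.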

Test [7] can be described thus: qHTS RealTime-Glo MT Cell Viability Assay in HepG2 cells - 32 hour (AID 1224877). Further: nearly all actives have a fitted effect of over 55% in size. The method, boiled down: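 Viability was tracked continuously by NanoLuc luminescence from prosubstrate reduced by living HepG2 cells, at successive time points over 40 h of compound exposure. Cells with reagent were preincubated 5 h at 37 °C before compound addition.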
Test [8] can be described thus: A CellTox Green Cytotoxicity Assay to monitor cytotoxicity in HepG2 cells - 40 hour (AID 1224879). Further: nearly all actives have a fitted effect of over 40% in size. Further: potency means the concentration at half of the fitted maximal effect. The method, boiled down: as §3
Test [9] can be described thus: qHTS RealTime-Glo MT Cell Viability Assay in HEK293 cells - 0 hour (AID 1224880). Further: top concentration of the series differs between compounds; nearly all actives have a fitted effect of over 45% in size. Summed up:
as §2

Test [10] in a line: A CellTox Green Cytotoxicity Assay to monitor cytotoxicity in HepG2 cells - 24 hour (AID 1224878). Further: nearly all actives have a fitted effect of over 45% in size. The method, boiled down:
as §3

Records with an inconclusive call do not appear. Unmarked numbers belong to inactive results. Active and inactive are the calls of the source. The call rests on the fitted dose curve; in most records, active means well fitted curve in the direction sought with a large enough effect in the repeat runs; inconclusive means weak or mixed curves; inactive means no such curve, though single readings can be large; an effect the other way counts as inactive or inconclusive.
On the % scale 0 is the no-effect control and ±100 the full control effect.

As to `COc1ccc(-c2nc3ccc(C4=NNC(=O)CC4C)cc3[nH]2)cc1` (stereo not drawn), the Potency result in test [1], in test [3], in test [5], in test [6], in test [7] and in [9] was “inactive” in each case. The results for the Potency in test [2], in test [4] and in [8] were 9.52 µM (active), 7.56 µM (active) and 21.3 µM (active), respectively.

In the case of `CC1(c2ccccc2)OC(C(=O)O)=CC1=O` (stereo not drawn), the Potency entry in [1], in test [2], in test [3], in [5], in test [6] and in test [10] was “inactive” throughout. The Potency entry in test [8] and in [9] was “inactive” in each case. Moreover, the max response in test [4] is 2.42%.

For `CCCCCCCCO[C@@H]1O[C@H](CO)[C@@H](O)[C@H](O)[C@H]1O`, the Potency result in [1], in [2], in test [3], in test [5], in test [6] and in test [7] was “inactive” throughout. The Potency entry in [8] and in test [9] was “inactive” each time. In addition, in test [4], the max response was 4.48%.

In the case of `COC(=O)c1ccc(I)cc1S(=O)(=O)NC(=O)Nc1nc(C)nc(OC)n1`, the Potency result in test [1], in test [2], in test [3], in [5], in [6] and in test [7] was “inactive” each time. Further, the Potency result in test [9] was “inactive”. In addition, the max response in [4] is 0.658%.

On to `COc1cccc(N(C)C(=S)Oc2ccc3c(c2)CCCC3)n1`, for which the Potency entry in test [1], in [2], in test [3], in test [5], in [6] and in test [7] was “inactive” throughout. Moreover, the Potency entry in test [9] is “inactive”. In addition, the max response in test [4] is -20.4%.

For `CC(=O)[O][Al][O]C(C)=O`, the Potency result in test [1], in test [2], in test [3], in test [5], in test [6] and in test [7] was “inactive” in each case. In addition, the Potency entry in test [8] and in [9] was “inactive” in each case. Moreover, in [4], the max response is 6.93%.

Consider `O=C(O)C(S)C(S)C(=O)O` (stereo not drawn), for which the Potency result in [1], in [2], in [3], in test [5], in [6] and in test [7] was “inactive” throughout. Besides, the Potency entry in [10] and in test [9] was “inactive” in each case. In test [4], the max response is 3.09%.

As for `CCCn1cnc2c1c(=O)n(CCCCC(C)=O)c(=O)n2C`, the Potency result in test [1], in test [2], in test [3], in test [5], in test [6] and in [10] was “inactive” each time. The Potency result in [8] and in test [9] was “inactive” each time. The max response in test [4] was -0.107%.

As to `Brc1c2ccccc2c(Br)c2ccccc12`, the cytotoxicity increase was -0.912% [at 6.97 µM] in [1], 2.77% [at 6.97 µM] in test [6] and -0.88% [at 6.97 µM] in [8]. Further, the activity change, negative = cytotoxicity was 0.583% [at 6.97 µM] in test [2] and 0.766% [at 6.97 µM] in [9]. Besides, the viability change, negative = cytotoxic in [3] is 0.903% [at 6.97 µM]. The max response in test [4] was 1.72%. Besides, in [5], the activity change was -0.621% [at 6.97 µM, hits give high values]. Further, the activity change, negative = cytotoxic in [7] is 0.723% [at 6.97 µM].

As for `Cc1ccccc1S(=O)(=O)O`, the Potency result in [1], in test [2], in [3], in [5], in test [6] and in [7] was “inactive” throughout. For the same compound, the Potency result in test [10] and in test [9] was “inactive” in each case. The max response in test [4] was 3.84%.

In the case of `C=C(C)C(=O)OCCOCC`, the Potency entry in [1], in [2], in test [3], in test [5], in [6] and in [7] was “inactive” in each case. For the same compound, the Potency entry in test [10] and in test [9] was “inactive” throughout. Moreover, the max response in test [4] was 17.3%.

As for `NS(=O)(=O)c1ccc(N2CCCCS2(=O)=O)cc1`, the Potency result in [1], in [2], in test [3], in test [5], in [6] and in [7] was “inactive” throughout. For the same compound, the Potency result in test [10], in [8] and in [9] was “inactive” throughout. In addition, in test [4], the max response is -0.0797%.

Turning to `CN1Cc2cc(C(=O)N3CCC(C4CCNCC4)CC3)ccc2NC(CC(=O)O)C1=O` (stereo not drawn), the Potency result in [1], in [2], in test [3], in test [5], in [6] and in [10] was “inactive” throughout. The Potency result in test [8] and in test [9] was “inactive” in each case. In addition, in test [4], the max response is 5.98%.

`OC[C@H]1O[C@@H](OCCc2ccc(O)cc2)[C@H](O)[C@@H](O)[C@@H]1O`: the Potency result in test [1], in test [2], in test [3], in test [5], in test [6] and in [7] was “inactive” each time. The Potency result in test [8] and in [9] was “inactive” each time. The max response in test [4] is 7.46%.

In the case of `CN(C)CCN(Cc1ccsc1)c1ccccn1`, the Potency result in test [1], in [2], in test [3], in [5], in test [6] and in test [10] was “inactive” throughout. Moreover, the Potency entry in test [8] and in [9] was “inactive” in each case. Further, in test [4], the max response is 1.6%.

In the case of `CCCCOC(=O)CCCCCCCC(=O)OCCCC`, the Potency entry in test [1], in [2], in test [3], in test [5], in [6] and in [7] was “inactive” in each case. Besides, the Potency result in test [10], in [8] and in [9] was “inactive” in each case. The max response in test [4] was 2.76%.

In the case of `O=C(OCCc1ccccc1)c1ccccc1`, the Potency result in [1], in [2], in [3], in [5], in test [6] and in test [7] was “inactive” each time. Moreover, the Potency entry in test [10], in [8] and in [9] was “inactive” each time. In addition, the max response in test [4] was -19.4%.

Take `CCCCO`: the Potency result in test [1], in test [2], in test [3], in test [5], in test [6] and in test [7] was “inactive” in each case. The Potency result in [10] and in [9] was “inactive” in each case. Further, the max response in test [4] was 1.62%.
